Bioassay records (PubChem BioAssay)
The full list was thinned out, with hits kept by preference.
IDE exosite inh: exo-site inhibitors of human IDE, primary screen, biochemical, fluorescence anisotropy, probe displacement; 17,000 tested, 6.3% active; z-score at 20 µM; purified IDE, FL-6b probe fluorescence polarization; stronger effect = lower value;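 active = z-score of -3 or lower, meaning strong loss of probe binding signal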;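 note: His-tagged human IDE residues 42-1019 made in E. coli with 30 nM FL-6b probe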
Target sequence (P14735 42-1019 limits assumed): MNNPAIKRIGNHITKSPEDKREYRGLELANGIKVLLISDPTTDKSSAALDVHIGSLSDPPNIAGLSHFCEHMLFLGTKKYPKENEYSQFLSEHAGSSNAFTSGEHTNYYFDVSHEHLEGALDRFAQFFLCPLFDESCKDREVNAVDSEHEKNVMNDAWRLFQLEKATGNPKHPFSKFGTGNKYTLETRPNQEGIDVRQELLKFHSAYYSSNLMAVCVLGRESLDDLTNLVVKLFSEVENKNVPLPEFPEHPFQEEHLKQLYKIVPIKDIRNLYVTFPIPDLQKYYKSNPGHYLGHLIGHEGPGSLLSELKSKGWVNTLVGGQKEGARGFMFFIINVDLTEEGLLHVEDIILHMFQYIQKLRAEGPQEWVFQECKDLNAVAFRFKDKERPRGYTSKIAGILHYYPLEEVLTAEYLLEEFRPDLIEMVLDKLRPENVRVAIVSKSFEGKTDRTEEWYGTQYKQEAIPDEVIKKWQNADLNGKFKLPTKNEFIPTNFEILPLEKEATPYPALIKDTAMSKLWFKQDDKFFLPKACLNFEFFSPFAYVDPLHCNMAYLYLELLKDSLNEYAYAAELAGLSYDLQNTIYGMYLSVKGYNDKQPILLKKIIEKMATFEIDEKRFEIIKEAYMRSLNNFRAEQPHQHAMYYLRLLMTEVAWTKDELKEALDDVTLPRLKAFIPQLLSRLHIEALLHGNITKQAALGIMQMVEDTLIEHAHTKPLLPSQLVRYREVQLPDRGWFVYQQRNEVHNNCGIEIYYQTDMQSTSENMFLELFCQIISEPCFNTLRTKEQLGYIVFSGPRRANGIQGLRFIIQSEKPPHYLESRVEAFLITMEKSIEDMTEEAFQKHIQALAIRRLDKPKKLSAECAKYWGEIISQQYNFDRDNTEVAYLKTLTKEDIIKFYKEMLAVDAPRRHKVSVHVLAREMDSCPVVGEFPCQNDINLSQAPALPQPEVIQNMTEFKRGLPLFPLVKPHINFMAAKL
* marks the source's active call; other numbers are inactive results; ! = a repeat was not active.

SMILES	IDE exosite inh
Cc1ccccc1-c1ccc([C@@H]2[C@H](CO)N3CCCCN(C(=O)Nc4cccc(F)c4)C[C@@H]23)cc1	0.19
Cc1ccc(-c2ccccc2[C@H]2[C@@H](C#N)N(S(C)(=O)=O)[C@@H]2CO)cc1	0.064
CN1C(=O)c2cc(NS(C)(=O)=O)ccc2OC[C@@H]2O[C@@H](CC(=O)N3CCOCC3)CC[C@@H]21	-5.1*
CN1C(=O)c2cc(NC(=O)c3cccc(F)c3)ccc2OC[C@@H]2O[C@H](CC(=O)NCc3ccccc3Cl)CC[C@@H]21	-0.41
O=C(c1cccc(F)c1)N1CC(=O)N2[C@H](C1)[C@@H](c1ccc(-c3ccccc3F)cc1)[C@@H]2CO	-3.9*
Cc1cccc(-c2ccc([C@@H]3[C@H](CO)N4CCCCN(C(=O)NC(C)C)C[C@@H]34)cc2)c1	-11*
CCCC#Cc1ccc([C@H]2[C@@H](CO)N3CCCCN(S(C)(=O)=O)C[C@@H]23)cc1	1.4
CCC(=O)N1CCCCN2[C@@H](CO)[C@H](c3ccc(C#CCOC)cc3)[C@@H]2C1	2.8
C/C=C/c1ccc([C@@H]2[C@H]3CN(Cc4ccccc4)CC(=O)N3[C@H]2CO)cc1	1.1
CO[C@@H]1CC[C@@H]2CCN(C)C(=O)CC3(CCCCC3)CN(C)C(=O)c3cccc(C#N)c3OC[C@@H]1O2	0.53
COc1ccc(C#Cc2ccc([C@@H]3[C@H](CO)N4C(=O)CN(C(=O)C5CCOCC5)C[C@@H]34)cc2)cc1	3.3
O=C(c1ccccn1)N1CC(=O)N2[C@H](CO)[C@@H](c3ccc(C#Cc4ccccc4)cc3)[C@H]2C1	-9.4*
O=C(c1cnccn1)N1C[C@@H]2N[C@H](C1)C2c1ccc(/C=C/c2ccccc2)cc1 (stereo not given in full)	-4.2*!
Cc1ccccc1-c1ccc([C@@H]2[C@@H](CO)N3C(=O)CN(S(C)(=O)=O)C[C@@H]23)cc1	-13*
OC[C@H]1[C@H](c2ccc(C#Cc3ccccc3F)cc2)[C@H]2CN(CC3CCOCC3)CCCCN21	-0.28
CS(=O)(=O)N1[C@H](CO)[C@@H](c2ccc(-c3ccccc3F)cc2)[C@@H]1C#N	-3.1*
COc1ccc2c3c([nH]c2c1)[C@@H](CO)N(S(=O)(=O)c1cn(C)cn1)CC31CCN(Cc2ccccc2Cl)CC1	1.9
Cc1cccc(S(=O)(=O)N2C[C@@H]3N[C@H](C2)C3c2ccc(-c3cncnc3)cc2)c1 (stereo not given in full)	0.092
COc1ccccc1-c1ccc([C@H]2[C@H]3CN(C(=O)c4ccncc4)CCCCN3[C@H]2CO)cc1	0.95
C[C@@H]1CN([C@@H](C)CO)C(=O)c2cc(NC(=O)Cc3ccccc3)ccc2O[C@@H](C)CCCCO[C@H]1CN(C)Cc1ccncc1	2.2
O=C(C[C@H]1C=C[C@H](NS(=O)(=O)c2ccccc2)[C@H](CO)O1)NCCN1CCCCC1	-0.36
CN(C)CC#Cc1ccc([C@@H]2[C@@H](CO)N3CCCCN(C(=O)NC4CCCC4)C[C@H]23)cc1	2.1
COc1ccccc1-c1ccccc1[C@H]1[C@@H](C#N)N(C(=O)CN(C)C)[C@@H]1CO	0.32
OC[C@H]1[C@@H](c2ccc(-c3ccccc3F)cc2)[C@H]2CN(Cc3cccnc3)CCCCN21	2.5
CCS(=O)(=O)N1[C@H](CO)[C@@H](c2ccc(C#CCC3CCCC3)cc2)[C@@H]1C#N	-0.39
SMILES	IDE exosite inh
CCC(=O)N1CC2(C1)[C@H](c1ccc(-c3cccc(C)c3)cc1)[C@@H](CO)N2S(C)(=O)=O	-0.59
O=C(Cc1ccccn1)N1CC(=O)N2[C@H](CO)[C@@H](c3ccc(-c4ccc(F)cc4)cc3)[C@H]2C1	3.3
Cc1ccccc1-c1ccc([C@H]2[C@@H](CO)N3CCCCN(CC4CC4)C[C@H]23)cc1	-11*
C[C@@H]1CN([C@@H](C)CO)C(=O)c2cc(N(C)C)ccc2O[C@H]1CN(C)Cc1ccc(Oc2ccccc2)cc1	-0.56
N#C[C@@H]1[C@H](c2ccc(-c3ccccc3F)cc2)[C@H](CO)N1C(=O)C1CCOCC1	-0.72
COc1cccc(-c2ccc([C@@H]3[C@@H](CO)N4C(=O)CN(C(=O)C5CCC5)C[C@@H]34)cc2)c1	-12*
COc1ccc2c3c(n(C)c2c1)[C@@H](CO)N(C(=O)Nc1ccc(F)cc1)CC31CN(C(=O)CN2CCOCC2)C1	0.064
C/C=C/c1ccc(C2[C@H]3CNC[C@@H]2N3Cc2cc(OC)cc(OC)c2)cc1 (stereo not given in full)	2.2
NCC[C@H]1CC[C@@H](NC(=O)Cc2ccncc2)[C@@H](CO)O1	2.9
CO[C@H]1CN(C)C(=O)c2ccc(NC(=O)C3CC3)cc2OC[C@H](C)N(C(C)=O)C[C@@H]1C	-1.2
C/C=C/c1ccc([C@@H]2[C@@H](CO)N(C(=O)C3CCC3)C23CN(C(=O)NC(C)C)C3)cc1	1.5
CCC(=O)N1[C@H](CO)[C@H](c2ccccc2)[C@@H]1CN(CC)C(=O)c1ccccc1	2.1
CC(=O)N1CCCCN2[C@H](CO)[C@H](c3ccc(C#Cc4ccccc4F)cc3)[C@H]2C1	-7.3*
COc1cccc(CN2C[C@@H]3N[C@H](C2)C3c2ccc(-c3ccncc3)cc2)c1 (stereo not given in full)	1.8
CC(=O)N1CCCCN2[C@@H](CO)[C@@H](c3ccc(C#Cc4ccccc4F)cc3)[C@@H]2C1	-2.9
COCC(=O)N(C[C@@H]1N[C@H](CO)[C@H]1c1ccc(-c2cccnc2)cc1)C(C)C	0.29
O=C(NC1CCCC1)N1CCCCN2[C@H](CO)[C@H](c3ccc(-c4ccccc4)cc3)[C@@H]2C1	-0.47
COc1ccccc1NC(=O)N1C[C@@H]2N[C@H](C1)C2c1ccc(/C=C/c2ccccc2)cc1 (stereo not given in full)	-0.39
C[C@@H]1CN([C@H](C)CO)C(=O)c2cc(NC(=O)Nc3cccc4ccccc34)ccc2O[C@@H](C)CCCCO[C@H]1CN(C)S(=O)(=O)c1cn(C)cn1	-1.4
CC(C)C#Cc1ccc([C@H]2[C@@H](CO)N3C(=O)CN(C(=O)Cc4ccccc4)C[C@@H]23)cc1	-1.4
CO[C@H]1CN(C)C(=O)c2ccc(NC(=O)NC(C)C)cc2OC[C@@H](C)N(Cc2ccc(-c3ccccn3)cc2)C[C@@H]1C	-0.12
COc1cccc(-c2ccc([C@H]3[C@@H](CO)N4CCCCN(C(=O)c5ccc6c(c5)OCO6)C[C@H]34)cc2)c1	-2.7
CCCC(=O)Nc1ccc2c(c1)C(=O)N(C)C[C@H](OC)[C@@H](C)CN(Cc1ccc(F)cc1)[C@H](C)CO2	0.18
CN(C)CC#Cc1ccc([C@@H]2[C@@H](CO)N3CCCCN(C(=O)Nc4ccc(F)cc4)C[C@@H]23)cc1	3.7
CC(=O)N1CCCCN2[C@H](CO)[C@H](c3ccc(-c4ccccc4)cc3)[C@H]2C1	-1.5
SMILES	IDE exosite inh
C[C@@H]1CN([C@@H](C)CO)C(=O)c2cc(NC(=O)Nc3cccc4ccccc34)ccc2O[C@@H](C)CCCCO[C@@H]1CN(C)S(=O)(=O)c1cn(C)cn1	-3.9*
COc1ccc(-c2ccc([C@H]3[C@@H](CO)N4C(=O)CNC[C@H]34)cc2)cc1	-3.2*
Cc1cccc(-c2ccc([C@H]3[C@@H](CO)N4CCCCN(Cc5cncnc5)C[C@@H]34)cc2)c1	-1.1
O=C(NC1CCCC1)N1CC(=O)N2[C@@H](CO)[C@H](c3ccc(-c4ccc(F)cc4)cc3)[C@@H]2C1	-0.029
O=C(C1CCOCC1)N1CC(=O)N2[C@H](C1)[C@H](c1ccc(Br)cc1)[C@@H]2CO	3.1
O=C(CN1CCOCC1)N1CCCCN2[C@H](CO)[C@@H](c3ccc(-c4ccccc4)cc3)[C@H]2C1	3.6
